{"source": "PubChem BioAssay (NCI)", "note": "This is part of a sample that, as a whole, favours compounds with a hit. Of some 83,000 tested, about 20% had one in any assay.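 Method: cells in 96-well plates; compound added at one concentration; 48 h incubation; percent growth measured; values under 10 scored active.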 Activity calls are given as the source filed them.", "data": [{"system": "HOP-92 NSCLC", "assay": "NCI-60 one-dose screen, 48 h (100 = growth as untreated, 0 = no growth, -100 = all killed)", "details": "10 µM unless noted", "method": "Growth inhibition of the HOP-92 human Non-Small Cell Lung tumor cell line is measured as a screen for anti-cancer activity. Cells are grown in 96 well plates and exposed to the test compound for 48 hours. Compounds are tested at a single concentration, which is 10^-5 M for most compounds. The reported endpoint is percent growth (GI% or GIPRCNT), where numbers from 0 - 100% represent growth inhibition, and numbers from -100% - 0 represent cell death. For example, a value of 40 represents 60% growth inhibition. A value of 0 means no net growth occurred over the course of the experiment. A value of -40 indicates 40% of cells at the beginning of the experiment died by the end of the experiment. A value of -100 means all cells are dead at the end of the experiment.\nNCI-60 Human Tumor Cell Lines Screen was performed using the standard one-dose NCI protocol, which is described in more detail at https://dtp.cancer.gov/discovery_development/nci-60/default.htm.\nCompounds with GIPRCNT values below 10 were considered active. Activity score was based on GIPRCNT using the following formula: […]\nScore is 0 for GIPRCNT values of 100 or above, 50 for GIPRCNT values of 0, and 100 for GIPRCNT values of -100.", "values": [{"smiles": "Clc1ccc2c(c1)nnn1c3ncccc3c(Br)c21", "growth": "42.9% (inactive)"}, {"smiles": "CCCCCCCCCCCCCCCCCCNCc1ccc(Cl)cc1", "growth": "-78% (active)"}, {"smiles": "O=C(CNc1cccnc1)Nc1ccc(C(=O)/C=C/c2ccc(Cl)cc2)cc1", "growth": "90.7% (inactive)"}, {"smiles": "S=c1n(CNc2ccc(Cl)nn2)nc(-c2cc(Cl)cc(Cl)c2Cl)n1/N=C/c1ccc(Cl)cc1", "growth": "34.3% (inactive)"}, {"smiles": "COc1ccc2c(-c3ccc(F)cc3)c(C#N)c(=NC(C)=O)oc2c1", "growth": "70.6% (inactive)"}, {"smiles": "NC(N)=N/N=C/c1ccc([N+](=O)[O-])cc1", "growth": "104% (inactive)"}, {"smiles": "O=C(C[n+]1cccc(Br)c1)c1ccc2c(c1)CCCC2", "growth": "70.5% (inactive)"}, {"smiles": "COc1ccccc1N1CCN(CC(O)COc2c(Br)c(Br)c(Br)c3c2OC(C)(C)C3)CC1", "note": "(stereo not given)", "growth": "-28.9% (active)"}, {"smiles": "COc1ccc(C(=O)NC(=O)Nc2ccc3c(c2)NC(=O)/C3=C\\c2[nH]c(C)c(CCC(=O)O)c2C)c(F)c1", "growth": "83.5% (inactive)"}, {"smiles": "COc1ccc(-c2nnc(SCC(=O)Nc3ccc(C(=O)/C=C/c4ccc(Cl)cc4)cc3)o2)cc1OC", "growth": "29.7% (inactive)"}, {"smiles": "CN(C)CCNc1nc2ccccc2c2c(=O)c3ccccc3sc12", "growth": "4.02% (active)"}, {"smiles": "COc1cc(/C=C/C(=O)c2ccc(Oc3ncnc4ccccc34)cc2)cc(OC)c1OC", "growth": "109% (inactive)"}, {"smiles": "COc1cccc(-c2nc3sccn3c2-c2ccnc(NCCNC(=O)c3ccccc3)n2)c1", "growth": "77.8% (inactive)"}, {"smiles": "O=C1OC(c2ccc(-c3ccccc3)cc2)=C/C1=C/C=C/c1ccccc1", "growth": "68.7% (inactive)"}, {"smiles": "CCCN1C(=O)CSC1=Nc1ccc2cc3ccc(N=C4SCC(=O)N4CCC)cc3nc2c1", "growth": "57.1% (inactive)"}, {"smiles": "C#C[C@@]1(O)[C@@H](CO)O[C@@H](n2cc(Br)c3c(Cl)ccnc32)[C@@H]1O", "growth": "-60.5% (active)"}, {"smiles": "COc1ccc(-c2nn(-c3ccc(NC(=O)Nc4cc(C(F)(F)F)cc(C(F)(F)F)c4)cc3)cc2-c2ccncc2)cc1Cl", "growth": "-21.6% (active)"}, {"smiles": "Nc1ncnc2c1ccn2-c1cccc(NC(=O)c2cccc(C(F)(F)F)c2)c1", "growth": "-1.72% (active)"}, {"smiles": "CCC1S/C(=N\\N=C(/C)c2cc3ccccc3o2)N(c2ccccc2)C1=O", "note": "(stereo not given)", "growth": "47% (inactive)"}, {"smiles": "CCCOC(=O)c1ccc([N+](=O)[O-])o1", "growth": "109% (inactive)"}, {"smiles": "FC(F)(F)c1cn(CCN2CCOCC2)c2ncnc(Cl)c12", "growth": "-62.3% (active)"}, {"smiles": "CCOC(=O)c1noc2c1CCc1cn(Cc3cc(OC)cc(OC)c3)cc1-2", "growth": "104% (inactive)"}, {"smiles": "CCCCOc1nc2ccc(Cl)cc2cc1/C=C/C(=O)/C=C/c1ccc(OC)cc1", "growth": "93.4% (inactive)"}, {"smiles": "CCCCn1c(-c2cccc(OC)c2)nc2cc(OC)c(OC)cc2c1=O", "growth": "83.1% (inactive)"}, {"smiles": "CCc1ccc(C2=C/C(=C/c3ccc(Cl)cc3)C(=O)N2CCc2ccc(S(N)(=O)=O)cc2)cc1", "growth": "15.1% (inactive)"}, {"smiles": "CCC(C)Nc1ccc(N)cc1", "note": "(stereo not given)", "growth": "-24.5% (active)"}, {"smiles": "O=C(Nc1ccc(-n2ccc3c(NC(=O)c4ccccc4)nccc32)cc1)c1cccc(C(F)(F)F)c1", "growth": "47.4% (inactive)"}, {"smiles": "Nc1n[nH]c2cccc(C#Cc3cccc(NC(=O)c4cccc(C(F)(F)F)c4)c3)c12", "growth": "-4.2% (active)"}, {"smiles": "COc1ccc(N)c(S)c1", "growth": "88.4% (inactive)"}, {"smiles": "CC12CCC3C(CCC4CC(O)CCC43C)C1C/C(=C/O)C(=O)O2", "note": "(stereo not given)", "growth": "99.6% (inactive)"}, {"smiles": "O=C(Nc1ccc(Cl)c(Cl)c1)Nc1ccc(Cl)c([N+](=O)[O-])c1", "growth": "-23.2% (active)"}, {"smiles": "CC(C(C(=O)N1CCCCC1)N1CCCCC1)N1CCCCC1", "note": "(stereo not given)", "growth": "112% (inactive)"}, {"smiles": "Nc1nc2ccc(CNc3ccc(C(=O)NC(CC(=O)O)C(=O)O)cc3)cc2c(=O)[nH]1", "note": "(stereo not given)", "growth": "64.1% (inactive)"}, {"smiles": "COc1ccc(-c2nnc(SCC(=O)Nc3ccc(C(=O)/C=C/c4ccccc4)cc3)o2)cc1OC", "growth": "105% (inactive)"}, {"smiles": "O=S(=O)(CCN1CCOCC1)Nc1cc(-c2ccc3ncnc(Nc4ccc(F)c(Cl)c4)c3c2)cnc1Cl", "growth": "-20.8% (active)"}, {"smiles": "CCOC(=O)C1=C(N)Oc2cc(OC)ccc2C1c1ccc(F)c(F)c1", "note": "(stereo not given)", "growth": "73.6% (inactive)"}, {"smiles": "CCCc1nn2c(CCC(=O)c3nc4ccc([N+](=O)[O-])cc4[nH]3)nnc2s1", "growth": "114% (inactive)"}, {"smiles": "Cc1cn(-c2nc3c(c(NCc4ccccc4)n2)COCC3)c2cccc(C(N)=O)c12", "growth": "87.7% [0.5 µM] (inactive)"}, {"smiles": "COc1ccc(-c2cc3ccc(N(C)C)cc3nc2N)c(F)c1", "growth": "19% (inactive)"}, {"smiles": "COc1cccc(/C=N/C(=S)NC2(C)C3CCC(C3)C2(C)C)c1O", "note": "(stereo not given)", "growth": "93.3% (inactive)"}]}]}
